# PubChem BioAssay (EPA / NIEHS)
# Results filed as inconclusive are left out. Active and inactive are the calls of the source. How the source made its calls, unless noted: active means hit-call score of the fitted dose curve at least 0.9, where 1 is the maximum; inactive means score below 0.9.
# Tests used:
# [1] = ATG_PBREM_CIS: Attagene CIS-FACTORIAL HepG2 Assay for human Phenobarbital-responsive Enhancer Module (PBREM) (AID 2282955); details: HepG2 PBREM cis-reporter, Attagene multiplexed transcription; actives raise or lower the signal
# Method in brief: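 Cells were transfected with cis-element reporter units and treated for 24 h, after which RNA was extracted and reporter transcripts measured by RT-PCR and capillary electrophoresis.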
# [2] = biological target: Paired box protein Pax-6 (Homo sapiens) (UniProt P26367); assay: ATG_Pax6_CIS: Attagene CIS-FACTORIAL HepG2 Assay for human Paired Box 6 (PAX6) (AID 2282956); details: HepG2 CIS-FACTORIAL PAX6 reporter transcription, RNA readout; actives raise or lower the signal
# Method in brief: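 HepG2 cells transiently transfected with cis-promoter-driven multiplexed reporter units sensing endogenous transcription factor activity; 24 h chemical exposure. Reporter mRNA quantified by RT-PCR, 6-FAM labelling, HpaI digestion and capillary electrophoresis; bidirectional fit versus DMSO baseline.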
# [3] = ATG_PXRE_CIS: Attagene CIS-FACTORIAL HepG2 Assay for human Pregnane X Receptor Element (PXRE) (AID 2282957); details: HepG2 Attagene CIS-FACTORIAL PXRE reporter, mRNA; actives raise or lower the signal
# Method in brief: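 HepG2 cells transiently transfected with cis-element-driven multiplexed reporter units; after 24 h chemical exposure, reporter mRNA measured by RT-PCR, 6-FAM labelling, HpaI digestion and capillary electrophoresis. Bidirectional fitting relative to DMSO.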
# [4] = ATG_RORE_CIS: Attagene CIS-FACTORIAL HepG2 Assay for human RAR-related Orphan Receptor Element (RORE) (AID 2282959); details: HepG2 Attagene cis-factorial RORE reporter, mRNA; actives raise or lower the signal
# Method in brief: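 Endogenous factor activity at a cis response element is read as reporter transcript levels in HepG2 cells, 24 h post-dose. Transcripts are quantified by RT-PCR with capillary electrophoresis, and data fitted in both directions against DMSO.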
# [5] = ATG_Sox_CIS: Attagene CIS-FACTORIAL HepG2 Assay for human SRY-box transcription factor (SOX) (AID 2282960); details: HepG2 Attagene cis-factorial SOX reporter, mRNA; actives raise or lower the signal
# Method in brief: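 Measures mRNA induction of a SOX1-associated reporter in HepG2 after 24 h dosing. Fluorescently labelled RT-PCR fragments are separated by capillary electrophoresis, and gain or loss relative to DMSO control is fitted.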
# [6] = ATG_SREBP_CIS: Attagene CIS-FACTORIAL HepG2 Assay for human Sterol Regulatory Element Binding (SREBP) (AID 2282962); details: HepG2 Attagene cis-factorial SREBP reporter, mRNA; actives raise or lower the signal
# Method in brief: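 HepG2 cells transiently transfected with multiplexed cis-promoter reporter units sensing endogenous transcription factors; reporter mRNA measured 24 h after dosing by RT-PCR, 6-FAM labeling, HpaI digestion and capillary electrophoresis. Bidirectional fit versus DMSO.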
# [7] = biological target: Signal transducer and activator of transcription 3 (Homo sapiens) (UniProt P40763); assay: ATG_STAT3_CIS: Attagene CIS-FACTORIAL HepG2 Assay for human Signal Transducer and Activator of Transcription 3 (STAT3) (AID 2282963); details: HepG2, Attagene cis-factorial STAT3 reporter transcription; actives raise or lower the signal
# Method in brief: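 HepG2 cells transiently transfected with cis-element-driven multiple reporter transcription units; after 24 h chemical exposure, reporter mRNA measured by RT-PCR, 6-FAM primer-extension labelling, HpaI digestion and capillary electrophoresis. Bidirectional fitting versus DMSO baseline.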
# [8] = ATG_TA_CIS: Attagene CIS-FACTORIAL HepG2 Assay for human TA Basal Promoter (AID 2282964); details: HepG2 Attagene CIS-factorial TA basal promoter reporter; actives raise or lower the signal
# Method in brief: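 Multiplexed mRNA reporter assay, HepG2, 24 h. Reporter cDNA amplified, 6-FAM primer-extended, HpaI-cut, CE-sized; DMSO = negative control and baseline.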
# [9] = ATG_TCF_b_cat_CIS: Attagene CIS-FACTORIAL HepG2 Assay for human T-Cell-Factor with beta-catenin (TCF/b-cat) (AID 2282965); details: HepG2 TCF/beta-catenin cis-reporter transcription, actives raise or lower the signal
# Method in brief: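 HepG2 cells transiently transfected with multiple cis-promoter-regulated reporter transcription units, so endogenous transcription factor activity is measured. Reporter mRNA read 24 hours after dosing by RT-PCR, fluorescent labelling and capillary electrophoresis; bidirectional fitting against DMSO.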
# [10] = ATG_TAL_CIS: Attagene CIS-FACTORIAL HepG2 Assay for human TAL Basal Promoter (AID 2282966); details: HepG2 Attagene cis-factorial TAL promoter reporter; actives raise or lower the signal;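 further: background control endpoint measuring basal TAL promoter reporter mRNA not a specific factor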
# Method in brief: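 HepG2 cells transiently transfected with multiplexed cis-promoter reporter units, dosed 24 h. Reporter mRNA quantified by RT-PCR, 6-FAM labelling, HpaI digestion and capillary electrophoresis; TAL basal promoter serves as background control, fitted bidirectionally versus DMSO.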
# [11] = ATG_TGFb_CIS: Attagene CIS-FACTORIAL HepG2 Assay for human Transforming Growth Factor (TGF) (AID 2282967); details: HepG2 Attagene CIS TGFb reporter, mRNA transcription; actives raise or lower the signal
# Method in brief: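 Transcript-level reporter readout: HepG2 transfectants, 24 h exposure, RNA to cDNA, reporter-specific PCR, fluorescent primer extension, capillary sizing against ROX standards. Gain- or loss-of-signal relative to DMSO.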
# [12] = ATG_VDRE_CIS: Attagene CIS-FACTORIAL HepG2 Assay for human Vitamin D Receptor Element (VDRE) (AID 2282968); details: HepG2 VDRE cis-reporter transcription, actives raise or lower the signal
# Method in brief: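 HepG2 cells transiently transfected with cis-element reporter units, dosed 24 h; reporter mRNA measured by RT-PCR, 6-FAM labeling, HpaI digestion and capillary electrophoresis. Activity fitted bidirectionally against DMSO baseline.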
# [13] = biological target: Nuclear receptor subfamily 1 group I member 3 (Homo sapiens) (UniProt Q14994); assay: ATG_CAR_TRANS: Attagene TRANS-FACTORIAL HepG2 Assay for human Constitutive Androstane Receptor (CAR) (AID 2282969; active means hit-call score of the fitted dose curve at least 0.9, where 1 is the maximum;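 further: activators raise reporter mRNA above DMSO so AC50 marks induction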); details: HepG2 Attagene TRANS-FACTORIAL CAR reporter
# Method in brief: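 HepG2 cells transiently transfected with multiplexed GAL4-UAS reporter units expressing chimeric NR-Gal4 proteins; compound exposure 24 h. Reporter mRNA measured by RT-PCR, 6-FAM labelling, HpaI digestion and capillary electrophoresis; gain-of-signal fitted against DMSO baseline.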
# [14] = biological target: X-box-binding protein 1 (Homo sapiens) (UniProt P17861); assay: ATG_Xbp1_CIS: Attagene CIS-FACTORIAL HepG2 Assay for human X-box Binding Protein 1 (XBP1) (AID 2282972); details: HepG2 XBP1 cis-element reporter, Attagene multiplex; actives raise or lower the signal
# Method in brief: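 HepG2 cells transiently transfected with multiple cis-element reporter units report endogenous TF activity; 24 h exposure, then reporter mRNA measured by RT-PCR, 6-FAM labelling, HpaI digestion and capillary electrophoresis. Bidirectional fitting versus DMSO.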
# [15] = ATG_M_19_TRANS: Attagene TRANS-FACTORIAL HepG2 Assay for M19 Transcription Factor (Internal Marker) (AID 2282974; active means hit-call score of the fitted dose curve at least 0.9, where 1 is the maximum); details: HepG2 Attagene TRANS-FACTORIAL M19 internal marker reporter
# Method in brief: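 Reporter mRNA induction was measured in transfected HepG2 cells 24 h after dosing. Endpoint fitted upward relative to DMSO and serves as a background control within the multiplexed TRANS panel.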
# [16] = biological target: Transcription factor Sp1 (Homo sapiens) (UniProt P08047); assay: ATG_Sp1_CIS: Attagene CIS-FACTORIAL HepG2 Assay for human Specificity Protein 1 (Sp1) (AID 2282961); details: HepG2 Sp1 cis-reporter transcription, actives raise or lower the signal
# Method in brief: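 Cells: HepG2, transiently transfected with cis-regulated multiplexed reporters. Exposure: 24 h. Detection: reporter transcripts amplified, fluorescently labeled, restriction-digested and sized by capillary electrophoresis. Analysis: bidirectional fit relative to DMSO.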
# [17] = biological target: Estrogen receptor (Homo sapiens) (UniProt P03372); assay: ATG_ERa_TRANS: Attagene TRANS-FACTORIAL HepG2 Assay for human Estrogen Receptor alpha (ERa) (AID 2282970; active means hit-call score of the fitted dose curve at least 0.9, where 1 is the maximum); details: HepG2 Attagene TRANS ERa GAL4 reporter, mRNA
# Method in brief: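 HepG2 cells transiently transfected with multiplexed GAL4-UAS reporter units read out chimeric NR-Gal4 activity. After 24 h compound exposure, reporter mRNA was quantified by RT-PCR, 6-FAM labeling, HpaI digestion and capillary electrophoresis, relative to DMSO.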
# [18] = ATG_GAL4_TRANS: Attagene TRANS-FACTORIAL HepG2 Assay for GAL4 (Internal Marker) (AID 2282976; active means hit-call score of the fitted dose curve at least 0.9, where 1 is the maximum); details: HepG2 Attagene TRANS GAL4 internal marker reporter
# Method in brief: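 Background-control readout: GAL4-UAS reporter transcript in transiently transfected HepG2 cells after 24 h compound exposure. Measured by RT-PCR, 6-FAM primer extension, HpaI digest and capillary electrophoresis; gain-of-signal fit versus DMSO.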
# [19] = biological target: Steroid hormone receptor ERR1 (Homo sapiens) (UniProt P11474); assay: ATG_ERRa_TRANS: Attagene TRANS-FACTORIAL HepG2 Assay for human Estrogen-Related Receptor alpha (ERRa) (AID 2282971; active means hit-call score of the fitted dose curve at least 0.9, where 1 is the maximum); details: HepG2 Attagene TRANS reporter, ERRa transactivation
# Method in brief: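 HepG2 cells transiently transfected with GAL4-UAS reporter units and chimeric NR-Gal4 constructs; after 24 hour compound incubation, reporter mRNA quantified by RT-PCR, fluorescent labelling and capillary electrophoresis, gain of signal versus DMSO.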
# Chain of Transcription factor Sp1 (Homo sapiens) (P08047 whole entry, looked up): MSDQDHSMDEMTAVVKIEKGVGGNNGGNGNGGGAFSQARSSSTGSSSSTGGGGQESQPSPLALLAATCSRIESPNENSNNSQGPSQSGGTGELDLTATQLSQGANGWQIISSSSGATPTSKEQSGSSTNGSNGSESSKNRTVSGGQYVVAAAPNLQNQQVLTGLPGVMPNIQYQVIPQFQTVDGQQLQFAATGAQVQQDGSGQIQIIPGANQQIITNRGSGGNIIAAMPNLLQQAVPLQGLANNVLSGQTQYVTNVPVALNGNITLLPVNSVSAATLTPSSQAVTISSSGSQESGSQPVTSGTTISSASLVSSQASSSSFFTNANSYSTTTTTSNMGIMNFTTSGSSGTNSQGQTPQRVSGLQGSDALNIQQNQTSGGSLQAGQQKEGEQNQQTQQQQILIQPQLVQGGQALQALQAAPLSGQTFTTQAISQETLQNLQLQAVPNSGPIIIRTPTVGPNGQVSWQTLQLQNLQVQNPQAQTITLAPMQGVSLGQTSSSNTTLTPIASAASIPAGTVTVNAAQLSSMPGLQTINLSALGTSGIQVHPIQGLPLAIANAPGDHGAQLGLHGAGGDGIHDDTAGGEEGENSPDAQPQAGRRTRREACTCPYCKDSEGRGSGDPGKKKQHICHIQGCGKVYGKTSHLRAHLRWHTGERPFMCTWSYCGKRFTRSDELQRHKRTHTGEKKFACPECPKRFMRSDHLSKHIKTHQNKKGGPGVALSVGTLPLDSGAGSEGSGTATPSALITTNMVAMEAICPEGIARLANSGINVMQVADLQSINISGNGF
# Chain of Nuclear receptor subfamily 1 group I member 3 (Homo sapiens) (Q14994 whole entry, looked up, the tested form may be a part): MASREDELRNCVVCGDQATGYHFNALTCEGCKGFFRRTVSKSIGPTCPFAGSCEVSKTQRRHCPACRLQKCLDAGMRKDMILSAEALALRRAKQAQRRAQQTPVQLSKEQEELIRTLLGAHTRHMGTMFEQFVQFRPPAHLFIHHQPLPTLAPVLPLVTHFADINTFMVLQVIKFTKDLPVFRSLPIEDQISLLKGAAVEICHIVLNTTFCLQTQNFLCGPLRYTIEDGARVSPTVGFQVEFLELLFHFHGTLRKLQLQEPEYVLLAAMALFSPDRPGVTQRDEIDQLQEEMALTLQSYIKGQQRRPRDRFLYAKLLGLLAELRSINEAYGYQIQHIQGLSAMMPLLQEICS
# Chain of X-box-binding protein 1 (Homo sapiens) (P17861 whole entry, looked up): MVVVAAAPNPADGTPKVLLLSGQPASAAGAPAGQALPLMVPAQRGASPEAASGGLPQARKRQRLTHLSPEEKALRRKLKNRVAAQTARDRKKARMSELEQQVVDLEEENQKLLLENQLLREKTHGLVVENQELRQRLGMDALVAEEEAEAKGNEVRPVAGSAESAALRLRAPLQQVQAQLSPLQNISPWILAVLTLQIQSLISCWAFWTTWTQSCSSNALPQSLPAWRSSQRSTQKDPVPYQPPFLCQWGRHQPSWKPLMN
# Chain of Paired box protein Pax-6 (Homo sapiens) (P26367 whole entry, looked up): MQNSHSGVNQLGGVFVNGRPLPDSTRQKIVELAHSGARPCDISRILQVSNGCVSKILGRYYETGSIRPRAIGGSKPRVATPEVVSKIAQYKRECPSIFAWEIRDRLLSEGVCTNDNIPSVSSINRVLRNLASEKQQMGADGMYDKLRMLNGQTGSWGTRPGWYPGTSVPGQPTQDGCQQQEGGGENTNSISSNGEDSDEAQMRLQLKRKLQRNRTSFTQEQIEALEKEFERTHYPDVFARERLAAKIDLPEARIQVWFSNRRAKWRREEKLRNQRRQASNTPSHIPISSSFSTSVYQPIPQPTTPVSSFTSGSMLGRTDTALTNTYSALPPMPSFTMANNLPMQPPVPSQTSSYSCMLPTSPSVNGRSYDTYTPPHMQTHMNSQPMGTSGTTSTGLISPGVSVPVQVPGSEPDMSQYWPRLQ
# Chain of Estrogen receptor (Homo sapiens) (P03372 whole entry, looked up, the tested form may be a part): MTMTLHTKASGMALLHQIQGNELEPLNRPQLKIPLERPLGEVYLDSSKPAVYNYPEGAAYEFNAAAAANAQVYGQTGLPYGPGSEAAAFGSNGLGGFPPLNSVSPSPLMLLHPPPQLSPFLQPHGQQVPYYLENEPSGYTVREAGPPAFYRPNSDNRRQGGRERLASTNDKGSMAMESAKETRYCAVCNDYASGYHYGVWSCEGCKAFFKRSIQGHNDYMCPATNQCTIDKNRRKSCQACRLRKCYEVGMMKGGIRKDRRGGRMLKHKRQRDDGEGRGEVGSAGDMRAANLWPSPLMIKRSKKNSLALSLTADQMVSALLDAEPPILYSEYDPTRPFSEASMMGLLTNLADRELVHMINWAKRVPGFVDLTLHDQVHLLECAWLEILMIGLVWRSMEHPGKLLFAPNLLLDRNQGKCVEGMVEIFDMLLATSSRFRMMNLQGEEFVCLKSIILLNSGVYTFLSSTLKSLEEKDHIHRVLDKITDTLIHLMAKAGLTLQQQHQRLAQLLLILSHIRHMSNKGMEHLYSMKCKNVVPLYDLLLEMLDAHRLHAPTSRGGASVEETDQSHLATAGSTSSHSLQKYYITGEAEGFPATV
# Chain of Signal transducer and activator of transcription 3 (Homo sapiens) (P40763 whole entry, looked up): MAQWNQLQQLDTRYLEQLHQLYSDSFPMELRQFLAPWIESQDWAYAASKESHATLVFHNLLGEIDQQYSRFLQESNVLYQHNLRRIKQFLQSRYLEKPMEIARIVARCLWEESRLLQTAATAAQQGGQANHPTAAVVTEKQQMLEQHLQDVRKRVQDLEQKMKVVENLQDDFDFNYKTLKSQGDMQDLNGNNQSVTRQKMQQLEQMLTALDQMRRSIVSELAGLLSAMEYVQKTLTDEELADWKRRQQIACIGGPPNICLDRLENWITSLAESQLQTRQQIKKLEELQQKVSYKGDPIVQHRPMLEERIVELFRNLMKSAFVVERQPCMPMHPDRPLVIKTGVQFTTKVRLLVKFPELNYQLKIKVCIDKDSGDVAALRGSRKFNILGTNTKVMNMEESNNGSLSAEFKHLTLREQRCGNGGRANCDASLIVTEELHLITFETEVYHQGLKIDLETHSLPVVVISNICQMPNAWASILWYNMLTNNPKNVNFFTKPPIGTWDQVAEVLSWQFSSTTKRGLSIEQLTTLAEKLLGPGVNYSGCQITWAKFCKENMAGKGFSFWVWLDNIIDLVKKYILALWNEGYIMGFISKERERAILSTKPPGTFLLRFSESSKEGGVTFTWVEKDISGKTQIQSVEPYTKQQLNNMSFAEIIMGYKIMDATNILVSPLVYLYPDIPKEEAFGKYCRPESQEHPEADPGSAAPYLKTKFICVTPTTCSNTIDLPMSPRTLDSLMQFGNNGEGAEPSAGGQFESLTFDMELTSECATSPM
# Chain of Steroid hormone receptor ERR1 (Homo sapiens) (P11474 whole entry, looked up, the tested form may be a part): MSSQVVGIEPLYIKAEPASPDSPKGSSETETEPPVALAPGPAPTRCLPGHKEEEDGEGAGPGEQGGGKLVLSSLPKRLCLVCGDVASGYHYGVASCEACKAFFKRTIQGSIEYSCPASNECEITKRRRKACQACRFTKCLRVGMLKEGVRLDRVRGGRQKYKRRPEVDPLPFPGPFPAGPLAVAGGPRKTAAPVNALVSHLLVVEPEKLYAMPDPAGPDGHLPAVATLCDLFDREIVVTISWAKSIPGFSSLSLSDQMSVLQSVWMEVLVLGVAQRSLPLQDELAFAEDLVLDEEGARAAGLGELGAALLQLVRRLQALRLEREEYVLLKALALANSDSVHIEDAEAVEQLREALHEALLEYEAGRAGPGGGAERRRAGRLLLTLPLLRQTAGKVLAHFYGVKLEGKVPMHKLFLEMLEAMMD
smiles,measurement,setting,value
O=C1OCc2ccccc21,outcome,[1],inactive
same,outcome,[2],inactive
same,outcome,[3],inactive
same,outcome,[4],inactive
same,outcome,[5],inactive
same,outcome,[6],inactive
same,outcome,[7],inactive
same,outcome,[8],inactive
same,outcome,[9],inactive
same,outcome,[10],inactive
same,outcome,[11],inactive
same,outcome,[12],inactive
same,outcome,[13],inactive
same,outcome,[14],inactive
same,outcome,[15],inactive
CC(CO)c1ccccc1 (configuration not stated),outcome,[1],inactive
same,outcome,[2],inactive
same,outcome,[3],inactive
same,outcome,[4],inactive
same,outcome,[5],inactive
same,outcome,[16],inactive
same,outcome,[6],inactive
same,outcome,[7],inactive
same,outcome,[8],inactive
same,outcome,[9],inactive
same,outcome,[10],inactive
same,outcome,[11],inactive
same,outcome,[13],inactive
same,outcome,[17],inactive
same,outcome,[14],inactive
same,outcome,[15],inactive
same,outcome,[18],inactive
CCOC(=O)CCCCCCCCC(=O)OCC,outcome,[1],inactive
same,outcome,[2],inactive
same,outcome,[3],inactive
same,outcome,[4],inactive
same,outcome,[5],inactive
same,outcome,[6],inactive
same,outcome,[7],inactive
same,outcome,[8],inactive
same,outcome,[10],inactive
same,outcome,[11],inactive
same,outcome,[12],inactive
same,outcome,[17],inactive
same,outcome,[14],inactive
same,outcome,[15],inactive
same,outcome,[18],inactive
CCC(CC)CO,outcome,[1],inactive
same,outcome,[2],inactive
same,outcome,[3],inactive
same,outcome,[4],inactive
same,outcome,[5],inactive
same,outcome,[16],inactive
same,outcome,[6],inactive
same,outcome,[7],inactive
same,outcome,[9],inactive
same,outcome,[10],inactive
same,outcome,[11],inactive
same,outcome,[12],inactive
same,outcome,[13],inactive
same,outcome,[17],inactive
same,outcome,[14],inactive
same,outcome,[15],inactive
same,outcome,[18],inactive
CCCCCCCCCO,outcome,[1],inactive
same,outcome,[2],inactive
same,outcome,[3],inactive
same,outcome,[4],inactive
same,outcome,[5],inactive
same,outcome,[16],inactive
same,outcome,[6],inactive
same,outcome,[7],inactive
same,outcome,[8],inactive
same,outcome,[10],inactive
same,outcome,[11],inactive
same,outcome,[12],inactive
same,outcome,[17],inactive
same,outcome,[19],inactive
same,outcome,[14],inactive
same,outcome,[15],inactive
same,outcome,[18],inactive
CC1(C)[C@H](C=C(Cl)Cl)[C@H]1C(=O)OCc1cccc(Oc2ccccc2)c1,outcome,[1],inactive
same,outcome,[2],inactive
same,AC50,[3],3.1 µM (active)
same,outcome,[4],inactive
same,outcome,[5],inactive
same,outcome,[6],inactive
same,outcome,[7],inactive
same,outcome,[8],inactive
same,outcome,[9],inactive
same,outcome,[10],inactive
same,AC50,[12],4.62 µM (active)
same,outcome,[13],inactive
same,AC50,[17],8.45 µM (active)
same,outcome,[14],inactive
same,outcome,[15],inactive
same,outcome,[18],inactive
CC(=O)CCC=C(C)CCC=C(C)C,outcome,[1],inactive
same,outcome,[2],inactive
same,AC50,[3],6.98 µM (active)
same,outcome,[4],inactive
same,outcome,[5],inactive
same,outcome,[6],inactive
same,outcome,[7],inactive
same,outcome,[8],inactive
same,outcome,[10],inactive
same,AC50,[12],7.02 µM (active)
same,outcome,[13],inactive
C=COCC1CCC(COC=C)CC1 (configuration not stated),outcome,[1],inactive
same,outcome,[2],inactive
same,outcome,[3],inactive
same,outcome,[4],inactive
same,outcome,[5],inactive
same,outcome,[16],inactive
same,outcome,[6],inactive
same,outcome,[7],inactive
same,outcome,[8],inactive
same,outcome,[10],inactive
same,outcome,[11],inactive
same,outcome,[12],inactive
same,outcome,[13],inactive
same,outcome,[17],inactive
same,outcome,[14],inactive
same,outcome,[15],inactive
same,outcome,[18],inactive
CCC=C(C)C=O,outcome,[1],inactive
same,outcome,[2],inactive
same,AC50,[3],24.7 µM (active)
same,outcome,[4],inactive
same,outcome,[5],inactive
same,outcome,[16],inactive
same,outcome,[6],inactive
same,outcome,[7],inactive
same,outcome,[9],inactive
same,outcome,[10],inactive
same,AC50,[11],0.643 µM (active)
same,outcome,[12],inactive
same,outcome,[13],inactive
same,outcome,[19],inactive
same,outcome,[14],inactive
same,outcome,[15],inactive
same,outcome,[18],inactive
